This is a sample that favours compounds with a hit; in the whole collection about 3.9% have one here.
HepG2 tox-1: counter-screen for TGF-b inhibitors: cytotoxicity in HepG2 cells | AID 588856 | 410,000 tested, 0.76% active | Potency, µM (top dose mostly 46.1 µM), hits mostly cytotoxic | HepG2 CAGA-GFP viability, ATP luminescence, 18 h
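HepG2 CAGA-GFP cells (1000/well, DMEM with 1% FBS) received compound, then TGF-beta at 500 pg/mL final, and were incubated 18 hours at 37 degrees C. Viability was read by CellTiter-Glo luminescence. Media-only wells were set as complete cell-killing and DMSO as no toxicity.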
S2 tox: cell viability loss in ATXN counter-screen. S2 cells (HEK-293 line with an ATXN2-luciferase reporter) viability, CellTiter-Fluor protease fluorescence, 24 h. Potency, µM (doses to about 56.7 µM), most hits filed as cytotoxic. 400,000 tested, 0.49% active. AID 651635; also: nearly all actives have a fitted effect of over 40% in size
HT1080-NT tox: kills 2HG-producing HT-1080-NT fibrosarcoma cells; HT-1080-NT fibrosarcoma viability, CellTiter-Glo ATP luminescence, 48 h; Potency, µM (series often up to 46.1 µM), actives largely listed as cytotoxic; 360,000 tested, 1.6% active; AID 686970;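 also: NT is the 2HG producing partner of a matched IDH1 knockdown line; nearly all actives have a fitted effect of over 55% in size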
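HT-1080-NT; 750 cells/well; 5% FBS RPMI; 48 h compound, 37 degrees C; CellTiter-Glo luminescence; curve fitting and curve-class assignment.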
TGFb inhibitor: TGF-b pathway inhibition; HepG2 CAGA-GFP TGF-b/SMAD3 reporter, GFP fluorescence, 18 h; TGF-beta stimulated, 500 pg/mL final; Potency, µM (doses to about 46.1 µM), actives largely listed as inhibitors; 410,000 tested, 1.2% active; AID 588855; also: nearly all actives have a fitted effect of over 65% in size
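Per well, imaged GFP fluorescence of HEPG2 CAGA-GFP cells gives the signal; cells get compound, then TGF-beta (500 pg/mL final), 18 h at 37 degrees C; %Activity versus -TGF-beta and +DMSO controls.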
HT1080 IDH1KD tx: HT-1080 IDH1 knockdown cell toxicity (counter line). Potency, µM (series often up to 46.1 µM), most hits filed as cytotoxic. 360,000 tested, 2% active. HT-1080 IDH1 knockdown viability, ATP luminescence, 48 h
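After a 2 h attachment period, IDH1KD HT-1080 cells took pin-transferred compound for 48 h at 37 °C; ATP-based luminescence after 10 min room-temperature reagent incubation reported viability.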
ATXN2 expr inh: inhibitors of ATXN2 expression; 360,000 tested, 0.72% active; AID 1745845; HEK-293 ATXN2-luciferase reporter, luminescence, 24 h; Potency, µM (series often up to 57 µM), usual class: inhibitors; also: nearly all actives have a fitted effect of over 55% in size
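ATXN2-luciferase reporter cells (luciferase flanked by upstream and downstream ATXN2 gene portions) were treated 24 h at 37 °C with compounds at up to 57 uM. SteadyGlo luminescence gave expression; GF-AFC fluorescence gave viability.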
TGFb CAGA inh: confirmation of TGF-b signaling inhibitors in HepG2 reporter cells. shares compounds with TGFb inhibitor. HepG2 CAGA-GFP TGF-b reporter, GFP fluorescence, 18 h; cells stimulated with TGF-beta, 500 pg/mL. Potency, µM (highest dose often 46.1 µM), hits mostly inhibitors. 1,600 tested, 63% active. AID 720534; also: nearly all actives have a fitted effect of over 65% in size
HepG2 tox-2: HepG2 cytotoxicity, TGF-b inhibitor counterscreen. shares compounds with TGFb inhibitor. HepG2 CAGA-GFP viability, ATP luminescence, 18 h; cells stimulated with TGF-beta, 500 pg/mL. Potency, µM (highest dose often 46.1 µM), usual class: inhibitors. 1,600 tested, 27% active; also: nearly all actives have a fitted effect of over 70% in size
TGFb CCL64 inh: TGF-b inhibition, CCL64 orthogonal assay. shares compounds with TGFb inhibitor. CCL64 CAGA-GFP reporter, TGF-b stimulated, GFP fluorescence, 18 h. Potency, µM (doses to about 46.1 µM), most hits filed as inhibitors. 1,600 tested, 41% active; also: nearly all actives have a fitted effect of over 65% in size
COP TGFb inh: validation of TGF-b inhibitors in HepG2 COP promoter reporter. HepG2 COP-GFP TGF-b reporter, GFP fluorescence, 18 h; cells stimulated by added recombinant TGF-beta. shares compounds with TGFb inhibitor. 1,600 tested, 3% active. Potency, µM (titrated, usually from 46.1 µM), hits mostly inhibitors; also: nearly all actives have a fitted effect of over 70% in size
Large screens that a line does not name were inactive (follow-up assays come after a bar, where shown). Calls follow the shape of the dose curve; as a rule, active = well fitted curve in the direction sought with a large enough effect; inconclusive = small, poorly fitted or top-dose-only effect, or another doubt; inactive = no such curve, though single readings can be large; an effect the other way counts as inactive or inconclusive.

O=C(NC(c1ccccc1)c1ccc2ccccc2n1)C1CCN(CCOc2ccc(Cl)cc2)CC1 (stereo unspecified)	HepG2 tox-1 11µM, S2 tox 28µM, HT1080-NT tox 3.7µM, TGFb inhibitor 7.1µM, HT1080 IDH1KD tx 4.1µM, ATXN2 expr inh 28µM | TGFb CAGA inh 6.5µM | HepG2 tox-2 5.2µM | TGFb CCL64 inh 3.7µM | COP TGFb inh inconclusive
Cc1nc2c(C(=O)NCc3ccco3)cnn2c(C)c1Cc1ccc(F)cc1Cl	none
COc1cc(=O)n2c(c1C(=O)NC(C)c1ccco1)CCN(C(=O)c1[nH]c(C)cc1C)CC2 (stereo unspecified)	none (no result: HepG2 tox-1, HT1080-NT tox, TGFb inhibitor, HT1080 IDH1KD tx, ATXN2 expr inh)
Cc1c(C(=O)N2CCOc3ccccc3C2)sc2ncnc(NCCCN3CCOCC3)c12	none (no result: HepG2 tox-1, HT1080-NT tox, TGFb inhibitor, HT1080 IDH1KD tx, ATXN2 expr inh)
Cc1ccc(N/N=C(/Sc2nnnn2-c2ccccc2)C(=O)c2ccccc2)cc1	TGFb inhibitor inconclusive
COCCN=C1N[C@@H](c2ccc(Br)cc2)C(C(=O)OC)=C(C)N1Cc1ccccc1	S2 tox inconclusive, HT1080-NT tox 23µM, TGFb inhibitor 10µM, ATXN2 expr inh inconclusive | TGFb CAGA inh inconclusive | HepG2 tox-2 inconclusive | TGFb CCL64 inh inconclusive | COP TGFb inh inactive
Cc1ccc(COc2ccccc2-c2cc(C(=O)N/N=C/c3cccnc3)[nH]n2)cc1	S2 tox inconclusive, HT1080-NT tox inconclusive, TGFb inhibitor 11µM, HT1080 IDH1KD tx 6.5µM, ATXN2 expr inh inconclusive | TGFb CAGA inh inconclusive | HepG2 tox-2 inconclusive | TGFb CCL64 inh 23µM | COP TGFb inh inactive
CCOc1ccc(CCN2C(=S)N([C@@H](CC(C)C)CN3CCC[C@@H]3CN3C(=S)NC[C@@H]3CC(C)C)C[C@@H]2Cc2ccc(O)cc2)cc1	S2 tox 12.6µM, HT1080-NT tox 23.1µM, TGFb inhibitor 6.31µM, HT1080 IDH1KD tx 16.4µM, ATXN2 expr inh inconclusive | TGFb CAGA inh inconclusive | HepG2 tox-2 inconclusive | TGFb CCL64 inh 18.4µM | COP TGFb inh inactive
CC(C)CC(=O)Nc1nc2nc(-c3ccccc3)cc(=O)n2[nH]1	none (no result: HT1080-NT tox, HT1080 IDH1KD tx)
COc1cc2c(NC3CCN(C(C)C)CC3)nc(N3CCCN(C)CC3)nc2cc1OCCOCCN1CCCC1	TGFb inhibitor inconclusive (no result: S2 tox, HT1080-NT tox, HT1080 IDH1KD tx, ATXN2 expr inh)
O=S(Cc1ccc(Br)cc1)Cc1nnc(SCc2ccc(Br)cc2)n1-c1ccccc1 (stereo unspecified)	TGFb inhibitor 8.91µM, HT1080 IDH1KD tx inconclusive | TGFb CAGA inh 20.6µM | HepG2 tox-2 inconclusive | TGFb CCL64 inh inconclusive | COP TGFb inh inactive
CC(=O)CSc1ncnc2nc[nH]c12	none

Bioassay records as filed in PubChem.
